Measurements from PubChem BioAssay (NCI).
The panel holds about 83,000 compounds, 20% with a hit somewhere; the sample as a whole holds those more often.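 Method: cells in 96-well plates; compound added at one concentration; 48 h incubation; percent growth measured; values under 10 scored active.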 Values without a mark were called inactive. Active and inactive are the calls of the source.

Legend:
Test in all cases: NCI-60 one-dose screen, 48 h (100 = growth as untreated, 0 = no growth, -100 = all killed)
Conditions in all cases: 10 µM
[1] = system: HCT-15 colon
[2] = system: HT29 colon
[3] = system: SNB-75 CNS
[4] = system: SNB-19 CNS
[5] = system: U251 CNS
[6] = system: PC-3 prostate
[7] = system: SK-MEL-5 melanoma
[8] = system: UACC-62 melanoma
[9] = system: LOX IMVI melanoma
[10] = system: SK-MEL-28 melanoma
[11] = system: SK-MEL-2 melanoma
[12] = system: SN12C renal
[13] = system: UO-31 renal
[14] = system: TK-10 renal
[15] = system: ACHN renal
[16] = system: CAKI-1 renal
[17] = system: A498 renal
[18] = system: CCRF-CEM leukemia
[19] = system: MOLT-4 leukemia

SMILES | growth [1] | growth [2] | growth [3] | growth [4] | growth [5] | growth [6] | growth [7] | growth [8] | growth [9] | growth [10] | growth [11] | growth [12] | growth [13] | growth [14] | growth [15] | growth [16] | growth [17] | growth [18] | growth [19]
Cc1nc2scc(-c3ccc(Cl)cc3)n2c(=O)c1CCN1CCOCC1 | 105% | 105% | 84.6% | 94.6% | 96.7% | 87.5% | 94.5% | 85.6% | 97.5% | 102% | 105% | 94% | 57.5% | 142% | 89.4% | 84.6% | 119% | 93.6% | 78.1%
CC(=O)OCC(COC(C)=O)(COC(C)=O)COC(C)=O | 102% | 102% | 105% | 104% | 103% | 102% | 93% | 103% | 98.1% | 121% | 101% | 108% | 84.7% | 108% | 110% | 103% | 73.4% | 103% | 93.5%
COc1ccc(-c2nc(-c3ccccc3)c(-c3ccccc3)[nH]2)cc1OC1CCCC1 | 19.8% | 35.5% | 70.5% | 66.4% | 39.1% | 50.1% | 67.7% | 57% | 24.3% | 79.4% | 66.2% | 62.5% | 67.4% | 88.4% | 54.4% | 71% | -9.35% (active) | 50.7% | 40.8%
COc1ccc(-c2nnc(COc3ccc(NC(=O)Nc4cccc(C(F)(F)F)c4)cc3F)o2)cc1 | 46.1% | 66.8% | 79.6% | 47.7% | 48.1% | 46.5% | 78.8% | 17.1% | 8.23% (active) | 73.4% | 36.8% | 48.7% | 57.2% | 75.3% | 27.3% | 50.6% | 27.3% | 47.7% | 33.8%
COc1cc(-c2nc3ccc(C)cc3[nH]2)ccc1OCC(=O)N=Nc1c(O)[nH]c2ccccc12 | 52.7% | -77.1% (active) | -34.8% (active) | -75.2% (active) | -96.3% (active) | -63.8% (active) | 29.1% | -83.1% (active) | -97.7% (active) | -77.5% (active) | -52.9% (active) | -61.8% (active) | 95.9% | 10.3% | 14% | -46.3% (active) | 75.5% | -50% (active) | -65% (active)
CCOC(=O)CSC(=S)SCC(=O)OCC | 94.6% | 99.8% | 83.1% | 105% | 104% | 103% | 106% | 101% | 98.6% | 97.7% | 96.7% | 106% | 102% | 132% | 109% | 103% | 121% | 85.1% | 96.6%
C=C[C@]1(C)C=C2C(=O)[C@@]3(O)OC(=O)[C@@]4(CCCC(C)(C)[C@H]34)[C@@]2(O)CC1 | -30.5% (active) | -2.72% (active) | -78.8% (active) | 26.5% | -94% (active) | -74.7% (active) | -99.1% (active) | -87.2% (active) | -96.7% (active) | -98.8% (active) | -66.5% (active) | -66.5% (active) | -99.4% (active) | -95.5% (active) | -100% (active) | -90.6% (active) | -94.6% (active) | -31.5% (active) | -13.6% (active)
